Source: PubChem (National Center for Advancing Translational Sciences (NCATS))
D3 ag: D3 dopamine receptor (human) agonism | 410,000 compounds, 0.58% hits | D3R DiscoveRx beta-arrestin cells, luminescence, 90 min | AID 652048 | P35462 | max activation, %; in the data active means max activation above about 30%; further: 0% is about no effect
Target sequence (P35462 whole entry, looked up): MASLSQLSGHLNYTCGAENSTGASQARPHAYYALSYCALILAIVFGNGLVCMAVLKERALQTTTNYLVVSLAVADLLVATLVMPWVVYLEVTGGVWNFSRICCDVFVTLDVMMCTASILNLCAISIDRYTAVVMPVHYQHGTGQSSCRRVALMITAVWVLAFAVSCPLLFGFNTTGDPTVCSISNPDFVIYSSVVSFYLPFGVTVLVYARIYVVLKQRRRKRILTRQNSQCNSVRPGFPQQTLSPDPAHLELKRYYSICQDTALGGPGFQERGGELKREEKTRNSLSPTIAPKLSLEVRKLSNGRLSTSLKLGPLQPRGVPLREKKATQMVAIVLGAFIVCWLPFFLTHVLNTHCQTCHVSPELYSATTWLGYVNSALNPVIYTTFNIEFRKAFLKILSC
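Agonist-mode cell screen: cells plated at 1500/well and incubated overnight at 37 °C, then exposed to library compounds for 90 min at 37 °C. Detection reagent was added for 30–60 min at room temperature, and luminescence was read.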
ATXN2 expr inh: inhibitors of ATXN2 expression. Potency, µM (doses to about 57 µM), for inactives: top-dose activity change, negative = inhibition, usual class: inhibitors. 360,000 compounds, 0.72% hits. HEK-293 ATXN2-luciferase reporter, luminescence, 24 h; further: potency means the concentration at half of the fitted maximal effect; on the % scale 0 is the no-effect control and ±100 the full control effect; nearly all actives have a fitted effect of over 55% in size
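ATXN2-luciferase reporter cells (luciferase flanked by upstream and downstream ATXN2 gene portions) were treated 24 h at 37 °C with compounds at up to 57 uM. SteadyGlo luminescence gave expression; GF-AFC fluorescence gave viability.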
D3 antag: blocks the human D3 dopamine receptor. P35462. D3R cells, DiscoveRx beta-arrestin luminescence, antagonist mode; active compounds read low. max response, negative = inhibition, %. 360,000 compounds, 2.5% hits. AID 652054; in the data active means max response below about -50%; inconclusive means no clear call, values can overlap the other calls; further: on the % scale 0 is the no-effect control and ±100 the full control effect
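Cells plated overnight at 1500 cells/well, then exposed to library compounds with dopamine controls for 90 minutes at 37 degrees C. DiscoveRx reagent added for 30–60 minutes at room temperature; luminescence read, quantitative HTS format.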
HepG2 viability: counter-screen for TGF-b inhibitors: cytotoxicity in HepG2 cells | Potency, µM (titrated, usually from 46.1 µM), for inactives: at the top dose activity change, negative = cytotoxicity, actives largely listed as cytotoxic | HepG2 CAGA-GFP viability, ATP luminescence, 18 h | AID 588856 | 410,000 compounds, 0.76% hits; further: potency means the concentration at half of the fitted maximal effect
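HepG2 CAGA-GFP cells (1000/well, DMEM with 1% FBS) received compound, then TGF-beta at 500 pg/mL final, and were incubated 18 hours at 37 degrees C. Viability was read by CellTiter-Glo luminescence. Media-only wells were set as complete cell-killing and DMSO as no toxicity.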
ATXN viability: viability counter-screen for ATXN expression inhibitors; S2 cells (HEK-293 line with an ATXN2-luciferase reporter) viability, CellTiter-Fluor protease fluorescence, 24 h; Potency, µM (highest dose often 56.7 µM), hits mostly cytotoxic; 400,000 compounds, 0.49% hits; further: potency means the concentration at half of the fitted maximal effect; nearly all actives have a fitted effect of over 40% in size
TGFb SMAD3 inh: blocks TGF-b signaling; HepG2 CAGA-GFP TGF-b/SMAD3 reporter, GFP fluorescence, 18 h; TGF-beta stimulated, 500 pg/mL final; Potency, µM (top dose mostly 46.1 µM), inactives show at the top dose activity, negative = inhibition, usual class: inhibitors; 410,000 compounds, 1.2% hits; AID 588855; further: potency means the concentration at half of the fitted maximal effect; on the % scale 0 is the no-effect control and ±100 the full control effect; nearly all actives have a fitted effect of over 65% in size
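HEPG2 CAGA-GFP reporter cells (1000/well, DMEM with 1% FBS) received compounds, then recombinant TGF-beta at 500 pg/mL final for 18 hours at 37 degrees C. Per-cell GFP summed per well was normalised to unstimulated and stimulated DMSO controls before curve fitting.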
* = called active by the depositor; ! = not confirmed by another sample. Compounds with a hit are over-represented: about 4.7% of the library has one in this group of screens. Unless noted, the call rests on the fitted dose curve; in most records, active means well fitted curve in the direction sought with a large enough effect; inconclusive means small, poorly fitted or top-dose-only effect, or another doubt; inactive means no such curve, though single readings can be large; an effect the other way counts as inactive or inconclusive.

For O=C(O)CSCCC(=O)Nc1ccc(F)cc1 the results were D3 ag 41*, ATXN2 expr inh 4%, D3 antag -18, HepG2 viability 1%, ATXN viability inactive and TGFb SMAD3 inh 1%.
`C=CCN(CC=C)S(=O)(=O)c1ccc(C(=O)Nc2nnc(COC)o2)cc1` gave D3 ag 3, D3 antag -2, HepG2 viability -18%, ATXN viability inconclusive and TGFb SMAD3 inh -11%.
`COc1ccccc1C1CN(CCNC(=O)c2ccccc2Cl)Cc2ccccc2O1` (stereo unspecified) gave ATXN viability inactive.
CC(C)(CNC(=O)c1cnn(-c2nccc(-c3cccs3)n2)c1C1CC1)N1CCOCC1 was read as ATXN viability inactive.
Cc1cc(C)c(O)c(-c2n[nH]c3c2C(c2cccc(O)c2)N(Cc2ccco2)C3=O)c1 (stereo unspecified) was read as D3 ag -6, ATXN2 expr inh -25%, D3 antag 9, HepG2 viability -98%, ATXN viability 28µM* and TGFb SMAD3 inh inconclusive.
`Nc1ccc(/C=C/C(=O)c2cccs2)cc1` gave D3 ag 9, ATXN2 expr inh 85%, D3 antag 10, HepG2 viability -9% and TGFb SMAD3 inh 0%.
Screening CC(C)=CCC/C(C)=C/CNC(=O)CC1C[C@H](C(=O)N2CCOCC2)[C@@]2(C)c3[nH]c4ccccc4c3CCN2C1=O (stereo partly specified) returned D3 ag -31, ATXN2 expr inh inconclusive, D3 antag 8, HepG2 viability -19% and TGFb SMAD3 inh inconclusive.
For CCC(CC)C(=O)N(C)c1c(C)nc2c(OCc3cccc(OC)c3)cccn12 the results were D3 ag -2, ATXN2 expr inh -20%, D3 antag -22, HepG2 viability -29%, ATXN viability inactive and TGFb SMAD3 inh 5%.
Screening Cc1nnc(NC(=O)c2nc(S(=O)(=O)Cc3ccccc3C)ncc2Cl)s1 returned D3 ag -10, ATXN2 expr inh inconclusive, D3 antag -50*, HepG2 viability -104%, ATXN viability inconclusive and TGFb SMAD3 inh inconclusive.
For Cc1oc(-c2ccc3c(c2)OCCO3)cc1C(=O)NCC(=O)O the results were D3 ag -8, ATXN2 expr inh -37%, D3 antag -6, HepG2 viability -8%, ATXN viability inactive and TGFb SMAD3 inh -10%.
O=C(c1cc(COc2cccc(C(F)(F)F)c2)on1)N1CCC(c2ccncc2)CC1 was read as D3 ag 18, ATXN2 expr inh 14µM*, D3 antag 8, HepG2 viability -43%, ATXN viability inconclusive and TGFb SMAD3 inh inconclusive.
`CCC(CO)Oc1cc(NCc2ccc(O)cc2)c2ncn(C(C)C)c2c1` (stereo unspecified) gave D3 ag 2, ATXN2 expr inh 1%, D3 antag 16, HepG2 viability 31%, ATXN viability inactive and TGFb SMAD3 inh 13%.
For CN(C)S(=O)(=O)c1cccc(CNCC2COc3ccccc3O2)c1 (stereo unspecified) the results were D3 ag 31*, ATXN2 expr inh -6%, D3 antag inconclusive, HepG2 viability 1%, ATXN viability inactive and TGFb SMAD3 inh 5%.
Screening C=CCC[C@@H](Cc1ccc(F)cc1)C(=O)OC[C@@H](Cc1c[nH]c2ccccc12)NC(=O)[C@@H](CC=C)CC(=O)N[C@@H](CO)Cc1ccccc1 returned D3 ag 0, ATXN2 expr inh -8%, D3 antag -11, HepG2 viability -9%, ATXN viability inconclusive and TGFb SMAD3 inh -29%.
For C[C@H](O)[C@@H]1CN2CCc3c([nH]c4ccc(-c5ccc6c(c5)OCO6)cc34)[C@@H]2C[C@@H]1N(C)C(=O)NC1CCCCC1 the results were D3 ag -3, ATXN2 expr inh 0%, D3 antag -30, HepG2 viability -19%, ATXN viability inactive and TGFb SMAD3 inh -23%.
Screening O=C(CCS(=O)(=O)c1nc(-c2ccc3c(c2)OCO3)cc(C(F)(F)F)n1)Nc1ccc(F)cc1F returned D3 ag 2, HepG2 viability -70% and TGFb SMAD3 inh 18µM*.
Screening CCCCN(CCCNC(=O)c1ccc(CS(=O)(=O)c2c(Cl)cccc2Cl)o1)Cc1ccccc1 returned D3 ag -13, ATXN2 expr inh -3%, D3 antag -23, HepG2 viability -28%, ATXN viability inactive and TGFb SMAD3 inh 5%.
Cc1ccc(S(=O)(=O)NCCSc2nnnn2-c2ccc(Cl)c(C(=O)O)c2)cc1 was read as D3 ag -3, ATXN2 expr inh 1%, HepG2 viability -19%, ATXN viability inactive and TGFb SMAD3 inh 1%.
Cc1ccc(C2NC(=O)c3c(sc4c3CCN(C)C4)N2)o1 (stereo unspecified) was read as D3 ag -6, ATXN2 expr inh 6%, D3 antag 4, HepG2 viability -1%, ATXN viability inactive and TGFb SMAD3 inh 0%.
O=C(NNC(=O)c1cccnc1SCc1cccc([N+](=O)[O-])c1)c1ccccn1 was read as D3 ag 6, ATXN2 expr inh 7.9µM*, D3 antag -7, HepG2 viability -18%, ATXN viability inactive and TGFb SMAD3 inh inconclusive.
For CCN(CC)c1ccc(N=C2C(=O)Nc3ccccc32)cc1 the results were D3 ag -5, ATXN2 expr inh inconclusive, D3 antag -14, HepG2 viability 13µM*, ATXN viability inconclusive and TGFb SMAD3 inh inconclusive.
Cc1cc(/C=N/n2cnnc2)c(C)n1-c1ccc(OCc2ccccc2F)cc1 was read as D3 ag -5, ATXN2 expr inh inconclusive, D3 antag -14, HepG2 viability 13µM*, ATXN viability inactive and TGFb SMAD3 inh 11µM*.
CCOc1ccccc1N1CCN(C2=C(NS(=O)(=O)c3cccs3)C(=O)c3ccccc3C2=O)CC1 was read as D3 ag -19, ATXN2 expr inh -20%, D3 antag 2, HepG2 viability -32%, ATXN viability inactive and TGFb SMAD3 inh 18µM*.
Screening CSc1ccc(CN2CCC2(C)C(=O)NC2CCc3ccccc32)cc1 (stereo unspecified) returned D3 ag 5, ATXN2 expr inh 3%, D3 antag -70*, HepG2 viability -29%, ATXN viability inactive and TGFb SMAD3 inh inconclusive.
For COc1cc(OC)c(NC(=O)Nc2cc(C)on2)cc1Cl the results were ATXN2 expr inh -20%.
For CCNc1nc(C#N)nc(N2CCOCC2)n1 the results were HepG2 viability -22% and TGFb SMAD3 inh 0%.
